“And” between values parts separate entries of the source, which are not always exact repeats. Equal values may be shown once. Inconclusive results are not listed. The source holds several records for some structures; these can differ, active in one and inactive in another. The source made the active and inactive calls. Unless noted, calls come from the whole dose curve; as a rule, active = well fitted curve in the direction sought with a large enough effect in the repeat runs; inconclusive = weak or mixed curves; inactive = no such curve, though single readings can be large; an effect the other way counts as inactive or inconclusive.
How the values were obtained:
[1] = qHTS RealTime-Glo MT Cell Viability Assay in HepG2 cells - 24 hour (AID 1224867); note: nearly all actives have a fitted effect of over 50% in size
Method in brief: (§1)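 Viability was tracked continuously by NanoLuc luminescence from prosubstrate reduced by living HepG2 cells, at successive time points over 40 h of compound exposure. Cells with reagent were preincubated 5 h at 37 °C before compound addition.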

[2] = qHTS RealTime-Glo MT Cell Viability Assay in HEK293 cells - 32 hour (AID 1224868); note: nearly all actives have a fitted effect of over 50% in size; note: potency is the fitted concentration of half-maximal effect
Method in brief: (§2)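 Viability tracked continuously by luminescence as live cells reduce a prosubstrate for NanoLuc; HEK293 cells preincubated 5 h, compound-treated at 37 C, and read at 0, 8, 16, 24, 32 and 40 h.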

[3] = A CellTox Green Cytotoxicity Assay to monitor cytotoxicity in HEK293 cells - 0 hour (AID 1224869); note: nearly all actives have a fitted effect of over 50% in size
Method in brief: (§3)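 HEK293 cells premixed with CellTox Green dye were seeded at 600 cells/well and left 5 h at 37 C/5% CO2 before pin transfer of 23 nL compound in DMSO. Fluorescence from dye bound to dead-cell DNA was read during 40 h treatment.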

[4] = qHTS RealTime-Glo MT Cell Viability Assay in HepG2 cells - 40 hour (AID 1224870); note: nearly all actives have a fitted effect of over 50% in size
Method in brief: (§4)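 HepG2 cells mixed with RealTime-Glo MT reagents (NanoLuc plus cell-permeant prosubstrate) were seeded at 600 cells/well, incubated 5 h at 37 C/5% CO2, then pinned with compounds in DMSO; nonlytic luminescence tracked viability during 40 h treatment.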

[5] = A CellTox Green Cytotoxicity Assay to monitor cytotoxicity in HEK293 cells - 40 hour (AID 1224871); note: nearly all actives have a fitted effect of over 45% in size; note: potency is the fitted concentration of half-maximal effect
Method in brief: as §3

[6] = qHTS RealTime-Glo MT Cell Viability Assay in HEK293 cells - 16 hour (AID 1224872)
Method in brief: as §2

[7] = qHTS RealTime-Glo MT Cell Viability Assay in HEK293 cells - 40 hour (AID 1224874); settings: RealTime-Glo luminescence; max response: stronger effect = lower value; note: nearly all actives have a fitted effect of over 50% in size; note: potency is the fitted concentration of half-maximal effect
Method in brief: (§5)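 HEK293 cells mixed with RealTime-Glo reagents (NanoLuc plus cell-permeant prosubstrate) at 600 cells/well, preincubated 5 h at 37 C/5% CO2, then given 23 nL compound in DMSO. Nonlytic luminescence from viable cells was read at 0, 8, 16, 24, 32 and 40 h.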

[8] = A CellTox Green Cytotoxicity Assay to monitor cytotoxicity in HEK293 cells - 24 hour (AID 1224875); note: nearly all actives have a fitted effect of over 45% in size
Method in brief: as §3

[9] = A CellTox Green Cytotoxicity Assay to monitor cytotoxicity in HepG2 cells - 16 hour (AID 1224876); note: nearly all actives have a fitted effect of over 45% in size
Method in brief: (§6)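 HepG2 cells were seeded together with the CellTox Green dye at 600 cells/well, left 5 h at 37 C/5% CO2, then given compounds in DMSO. Fluorescence from dye bound to dead-cell DNA was read repeatedly over 40 h of treatment at 37 C.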

[10] = qHTS RealTime-Glo MT Cell Viability Assay in HepG2 cells - 32 hour (AID 1224877); note: nearly all actives have a fitted effect of over 55% in size
Method in brief: as §1

[11] = A CellTox Green Cytotoxicity Assay to monitor cytotoxicity in HepG2 cells - 24 hour (AID 1224878); note: nearly all actives have a fitted effect of over 45% in size
Method in brief: as §6

[12] = A CellTox Green Cytotoxicity Assay to monitor cytotoxicity in HepG2 cells - 40 hour (AID 1224879); note: nearly all actives have a fitted effect of over 40% in size; note: potency is the fitted concentration of half-maximal effect
Method in brief: as §6

[13] = qHTS RealTime-Glo MT Cell Viability Assay in HEK293 cells - 0 hour (AID 1224880)
Method in brief: as §5

[14] = A CellTox Green Cytotoxicity Assay to monitor cytotoxicity in HEK293 cells - 32 hour (AID 1224881); note: nearly all actives have a fitted effect of over 40% in size; note: potency is the fitted concentration of half-maximal effect
Method in brief: as §3

[15] = A CellTox Green Cytotoxicity Assay to monitor cytotoxicity in HepG2 cells - 0 hour (AID 1224882); note: nearly all actives have a fitted effect of over 35% in size
Method in brief: as §6

[16] = A CellTox Green Cytotoxicity Assay to monitor cytotoxicity in HepG2 cells - 32 hour (AID 1224883); note: nearly all actives have a fitted effect of over 50% in size
Method in brief: as §6

[17] = A CellTox Green Cytotoxicity Assay to monitor cytotoxicity in HEK293 cells - 8 hour (AID 1224884); note: nearly all actives have a fitted effect of over 35% in size; note: potency is the fitted concentration of half-maximal effect
Method in brief: as §3

[18] = qHTS RealTime-Glo MT Cell Viability Assay in HepG2 cells - 8 hour (AID 1224873); note: nearly all actives have a fitted effect of over 55% in size
Method in brief: as §4

[19] = qHTS assay to identify small molecule antagonists of the estrogen related receptor (ERR) signaling pathway from Tox21 library (AID 1224848); note: nearly all actives have a fitted effect of over 50% in size
Method in brief: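 Cells: ERR line, 2,000/well; 6 h preincubation 37 C/5% CO2. Cpd in DMSO via pin tool; 18 h, 37 C. ONE-Glo, 30 min RT, luminescence.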

[20] = qHTS assay to identify small molecule agonists of the estrogen related receptor (ERR) signaling pathway from Tox21 library (AID 1224849; calls by dose curve; note: nearly all actives have a fitted effect of over 15% in size); settings: ERR reporter cell line, ONE-Glo luciferase, 18 h; at 92.4 µM (top of the series)
Method in brief: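 ERR reporter cell line (NTP) seeded, rested 6 h at 37 C/5% CO2, then pinned with Tox21 compounds in DMSO. After 18 h at 37 C, ONE-Glo luciferase luminescence was read following 30 min at room temperature.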
% is set by controls: 0 for no effect and ±100 for the full control effect.

O=S(=O)(c1ccc(O)cc1)c1ccc(O)cc1
inactive: outcome [1] | Potency [2] | Potency [3] | outcome [4] | Potency [5] | outcome [6] | max response [7] -19.2% | Potency [8] | Potency [9] | outcome [10] | Potency [11] | Potency [12] | outcome [13] | Potency [14] | Potency [15] | Potency [16] | Potency [17]

CCN(CC)c1ccccc1
inactive: outcome [1] | Potency [2] | Potency [3] | outcome [4] | Potency [5] | outcome [6] | outcome [18] | max response [7] 8.36% and 18.4% | Potency [8] | outcome [10] | Potency [11] | Potency [12] | outcome [13] | Potency [14] | Potency [15] | Potency [16] | Potency [17]

C=C(C)CCl
inactive: outcome [1] | Potency [2] | Potency [3] | outcome [4] | Potency [5] | activity change, negative = cytotoxicity [6] 7.57% [at 6.97 µM] | outcome [18] | max response [7] 0.792% and 2.61% | Potency [8] | Potency [9] | outcome [10] | Potency [11] | Potency [12] | Potency [14] | Potency [15] | Potency [16] | Potency [17]

CN=C=S
inactive: Potency [19] | activity change, positive = activation [20] 0.382% and 8.43% | Potency [2] | Potency [3] | outcome [4] | Potency [5] | outcome [6] | max response [7] 6.14% and -4.64% | Potency [8] | outcome [10] | Potency [11] | Potency [12] | Potency [14] | Potency [15] | Potency [16] | Potency [17]

CC(C)C#N
inactive: outcome [1] | Potency [2] | Potency [3] | outcome [4] | Potency [5] | outcome [6] | outcome [18] | max response [7] 8.8% and 1.31% | Potency [8] | Potency [9] | outcome [10] | Potency [11] | Potency [12] | outcome [13] | Potency [14] | Potency [15] | Potency [16] | Potency [17]

c1cc2c3c(cccc3c1)CC2
inactive: outcome [1] | Potency [2] | Potency [3] | outcome [4] | outcome [6] | outcome [18] | max response [7] 0.321% and -19.1% | outcome [10] | Potency [11] | Potency [12] | Potency [15] | Potency [16]
inactive and 43.6 µM (active): Potency [5]
inactive and 49 µM (active): Potency [14] | Potency [17]

CCNc1nc(NC(C)(C)C)nc(SC)n1
active: Potency [2] 43.1 µM | Potency [7] 27.2 µM
inactive: outcome [1] | Potency [3] | outcome [4] | Potency [5] | outcome [6] | outcome [18] | Potency [8] | Potency [9] | outcome [10] | Potency [11] | Potency [12] | outcome [13] | Potency [14] | Potency [15] | Potency [16] | Potency [17]

c1ccc(OP(Oc2ccccc2)Oc2ccccc2)cc1
inactive: outcome [1] | Potency [2] | Potency [3] | outcome [4] | Potency [5] | outcome [6] | outcome [18] | max response [7] 4.65% and 9.76% | Potency [8] | outcome [10] | Potency [11] | Potency [12] | outcome [13] | Potency [14] | Potency [15] | Potency [16] | Potency [17]

CCOP(=S)(OCC)SCCSCC
inactive: outcome [1] | Potency [2] | Potency [3] | outcome [4] | Potency [5] | outcome [6] | outcome [18] | max response [7] 5.05% and 1.7% | Potency [8] | Potency [9] | outcome [10] | Potency [11] | Potency [12] | outcome [13] | Potency [14] | Potency [15] | Potency [16] | Potency [17]

ClCCBr
inactive: Potency [19] | activity change, positive = activation [20] 3.01% and -0.293% | Potency [2] | Potency [3] | outcome [4] | Potency [5] | outcome [6] | max response [7] -0.15% and 0.955% | Potency [8] | Potency [9] | outcome [10] | Potency [11] | Potency [12] | Potency [14] | Potency [15] | Potency [16] | Potency [17]

CC1C=[C-]C=C1.[C-]#[O+].[C-]#[O+].[C-]#[O+].[Mn]
inactive: outcome [1] | Potency [2] | Potency [3] | outcome [4] | Potency [5] | outcome [6] | max response [7] 5.97% and 3.98% | Potency [8] | Potency [9] | outcome [10] | Potency [11] | Potency [12] | outcome [13] | Potency [14] | Potency [15] | Potency [16] | Potency [17]

CC(Oc1ccc(Cl)cc1Cl)C(=O)O (centres undefined)
inactive: outcome [1] | Potency [2] | Potency [3] | outcome [4] | Potency [5] | outcome [6] | outcome [18] | max response [7] -2.47% | Potency [8] | Potency [9] | outcome [10] | Potency [11] | Potency [12] | outcome [13] | Potency [14] | Potency [15] | Potency [16] | Potency [17]

Cc1ccc(N)cc1N
active: activity change, positive = activation [20] 49%
inactive: Potency [19] | Potency [3] | outcome [4] | Potency [5] | outcome [6] | outcome [18] | max response [7] 14.6% | Potency [8] | outcome [10] | Potency [11] | Potency [12] | Potency [14] | Potency [15] | Potency [16] | Potency [17]

c1ccc2c(c1)Oc1ccccc1O2
inactive: outcome [1] | Potency [2] | Potency [3] | outcome [4] | Potency [5] | outcome [6] | outcome [18] | max response [7] 4.43% and 0.097% | Potency [8] | Potency [9] | outcome [10] | Potency [11] | outcome [13] | Potency [14] | Potency [15] | Potency [16] | Potency [17]
30.5 µM (active) and inactive: Potency [12]
